aSyn UTR act = Activators working through SNCA 5'UTR binding (MLPCN) | alpha-synuclein 5'UTR reporter, activators screen | activity score, % (tested at 7.5 µM), hits read low | hit rate 7.1% among 300,000 | AID 1814; in the data active = activity score below about -60%
Each line names hits and unclear results; the compound was inactive in the other large screens. Not all results are given here.

CCCC(=O)Nc1ccc2oc(-c3ccc(OC)c(Br)c3)nc2c1	aSyn UTR act -118
c1ccc2[nH]c(-c3ccc4c(c3)OCO4)nc2c1	none
Brc1ccc(OCc2nc3ccccc3[nH]2)cc1	aSyn UTR act -213.6
CC1(C)Cc2c(sc3nc(-c4cc5ccccc5o4)n(N)c(=O)c23)CO1	aSyn UTR act -202.9
Cc1nn(-c2ccccc2)c(Cl)c1/C=N/NC(=O)c1ccccc1F	aSyn UTR act -89.4
Cc1cccc2cc(C#N)c(NCc3ccccc3)nc12	aSyn UTR act -76.4
CCOc1ccc(-c2nnc(SCC(=O)N3CCOCC3)o2)cc1	aSyn UTR act -113.3
CNc1ccc(/C=C(\C#N)c2ccccn2)cc1[N+](=O)[O-]	aSyn UTR act -156.9
CC1CN(C(=O)c2ccc(-c3ccccc3Cl)o2)CC(C)O1 (stereo not drawn)	aSyn UTR act -64
COc1cc(OC)cc(C(=O)Nc2ccc(Nc3ccccc3)cc2)c1	aSyn UTR act -164.7
N/C(=N\OC(=O)c1cc(Br)ccc1Cl)c1cccnc1	aSyn UTR act -215.3
CCOC(=O)Cc1cnc(NC(=O)c2ccccc2)s1	aSyn UTR act -113
CC(=O)c1ccc(S(=O)(=O)N2CCCC2)cc1	aSyn UTR act -84
Cc1cc(/C=N/Nc2nc(N)ncc2[N+](=O)[O-])c(C)n1-c1cccc(C(F)(F)F)c1	aSyn UTR act -116.9
O=C(Nc1nccs1)c1cc(-c2ccncc2)nc2ccccc12	aSyn UTR act -67.1
CCOC(=O)c1c(NC(=O)/C=C/c2ccc(C)o2)sc(C)c1C	aSyn UTR act -108.1
O=C(NCc1ccccn1)c1cc(-c2ccccc2)on1	aSyn UTR act -79
Cc1oc(-c2ccc(-c3ccccc3)cc2)nc1CN(CCO)C(C)C	aSyn UTR act -182
CC(C)CCSc1nc2ccccc2[nH]1	aSyn UTR act -106.6
CCOc1ccc(NC(=O)c2ccc(OC)cc2)cc1	aSyn UTR act -114.0
CN(C)S(=O)(=O)c1cc(NC(=O)c2cc(=O)c3ccccc3o2)ccc1Cl	aSyn UTR act -66
Cc1ccc(OCC(=O)Nc2ccccc2[N+](=O)[O-])c(Br)c1	aSyn UTR act -207
Cc1cccc(N=CC=C2OC(C)(C)C(C)(C)O2)c1	aSyn UTR act -81
Cc1ccc(N(CC(=O)Nc2ccc(-c3nc4ccc(C)cc4s3)cc2)S(C)(=O)=O)cc1	aSyn UTR act -202.9
Cc1nonc1NC(=O)CSc1nc2c(C)cccc2cc1C#N	aSyn UTR act -98
COc1ccc(CCN2CC(C(=O)NCCc3ccccc3)CC2=O)cc1OC (stereo not drawn)	aSyn UTR act -97.3
CC1CCN(c2ccc(NC(=O)Cc3ccccc3)cc2)CC1	aSyn UTR act -82.5
O=C(C#Cc1ccccc1)c1ccc([N+](=O)[O-])cc1	aSyn UTR act -95.4
Cc1ccc(C2/C(=C(/O)c3cnn(-c4ccccc4)c3C)C(=O)C(=O)N2CCN2CCOCC2)o1 (stereo not drawn)	aSyn UTR act -121
CCS(=O)(=O)N1Cc2ccccc2CC1C(=O)Nc1cccc(C)c1 (stereo not drawn)	aSyn UTR act -102
C=CCn1c(N/N=C/c2ccc(O)cc2)nc2ccccc2c1=O	aSyn UTR act -134.5
Cc1nc2c(ccc3nc(NC(=O)c4ccc5c(c4)OCCO5)sc32)s1	aSyn UTR act -117
C=CCn1c(SCc2ccc(C#N)cc2)nnc1-c1cccc(OC)c1	none
Cc1nc2cc(-c3ccc(Br)cc3)[nH]n2c(=O)c1Cl	aSyn UTR act -74.4
CC(=O)c1c(C)[nH]c(C(=O)Nc2ccc(C)c(C)c2)c1C	aSyn UTR act -88
CNC[C@H](CC1CCCCC1)NC[C@H](Cc1ccccc1)NCCC12CC3CC(CC(C3)C1)C2	none
COc1cccc(/C=N/Nc2nn3cnnc3c3ccccc23)c1	aSyn UTR act -62
CCN1CCN(c2cc(C)c3cc(NC(=O)c4ccc(Br)o4)ccc3n2)CC1	aSyn UTR act -85
Cc1c(C(=O)Nc2nc3ccccc3[nH]2)oc2c(Cl)cccc12	aSyn UTR act -136
CCn1c(/C=C/c2c[nH]c3ccccc23)nc2ccccc2c1=O	aSyn UTR act -176
COc1ccc(-c2cn(Cc3ccc(C)cc3)nn2)cc1	aSyn UTR act -108
Cc1ccc(-c2cnc(N)n2C)cc1C	aSyn UTR act -71.2
O=C(N/N=C(\Cc1ncc[nH]1)c1ccccc1)c1ccccc1	none
O=Cc1cc(N=Nc2ccccc2Cl)ccc1O	aSyn UTR act -111.5
Cc1cccc(-n2ncc3c(NCCCO)ncnc32)c1	aSyn UTR act -101
O=C(COc1ccc(/C=N/NC(=O)c2cc3ccccc3o2)cc1Br)Nc1ccccc1	none
Nc1nc(Nc2ccccc2)sc1C(=O)c1ccccc1	aSyn UTR act -121
Cn1cc(Cl)c(C(=O)N/N=C/c2ccc3c4c(cccc24)CC3)n1	aSyn UTR act -126
Cc1cccc(Nc2nnc(SCC(=O)NC(=O)Nc3ccc4c(c3)OCCO4)s2)c1	aSyn UTR act -95
Cc1ccc(NC(=O)NC(=O)N(c2ccccc2)S(C)(=O)=O)cc1	aSyn UTR act -93.0
Cc1c(C(=O)Nc2nc3ccccc3[nH]2)oc2ccccc12	aSyn UTR act -258
COC(=O)c1cccc(N/C=C(\[N+](=O)[O-])S(=O)(=O)c2ccccc2)c1	aSyn UTR act -62.0
O=C(COc1ccccc1)Nc1cc(Cl)ccc1Cl	aSyn UTR act -91.4
COc1ccc2nc3sc(C(=O)NCCCN4CCc5ccccc5C4)cc3cc2c1	aSyn UTR act -83.7
Cc1csc(NC(=O)c2cc(C)oc2C)n1	aSyn UTR act -128
Oc1ccc(-c2csc(-c3cccnc3)n2)cc1O	aSyn UTR act -96
O=C(c1ccco1)N1CCN(C(=O)N2c3ccccc3Sc3ccccc32)CC1	none
Nc1nc2c(C(=O)N3CCOCC3)nnn2c2ccccc12	aSyn UTR act -65.8
O=C(O)c1ccc(Cl)c(S(=O)(=O)Nc2ccc(OCc3ccccc3)cc2)c1	aSyn UTR act -69
COc1cccc(NC(=S)NCc2cccs2)c1	aSyn UTR act -72
CN(C)c1ccc(NC(=O)Nc2ccc3snnc3c2)cc1	aSyn UTR act -115.1
COc1ccc(C(=O)Nn2cnc3ccccc3c2=O)c(OC)c1	aSyn UTR act -88.0
Cc1cc(N2CCN(c3ccccc3F)CC2)nc2cc(O)ccc12	aSyn UTR act -64
O=C1CNC(=S)N1c1nc(-c2ccccc2)cs1	aSyn UTR act -141
O=[N+]([O-])c1cc2c(cc1/C=N/Nc1nc(Nc3ccccc3)nc(N3CCCCC3)n1)OCO2	aSyn UTR act -63
O=C1/C(=C/c2cccs2)CCC/C1=C\c1cccs1	aSyn UTR act -125
COc1cccc(/C=N/N=C(\N)c2nonc2N)c1O	aSyn UTR act -105.4
COc1ccccc1C(=O)Nc1ccc(Br)cc1C	aSyn UTR act -96.2
Nc1nc(Nc2ccccc2F)nc(N2CCCC2)c1[N+](=O)[O-]	aSyn UTR act -131
O=C(NC(=S)Nc1ccccc1O)c1ccc(Cl)cc1Cl	aSyn UTR act -106
COc1ccc(C2=CC(c3ccc(F)cc3)n3nnnc3N2)cc1 (stereo not drawn)	aSyn UTR act -130
CCN(CC)S(=O)(=O)c1ccc(N=Nc2cc(C)cc(Br)c2O)cc1	aSyn UTR act -75.9
CCOC(=O)c1cnc(Nc2ccccc2)nc1C(F)(F)F	aSyn UTR act -89.2
COc1ccccc1-c1nnc2sc(-c3cc4ccccc4o3)nn12	none
O=[N+]([O-])c1cc(-c2ccc(/C=N/c3nc4ccccn4c3-c3ccco3)o2)ccc1Cl	aSyn UTR act -74
CCCCCN=C(C)c1c(O)c2ccccc2oc1=O	aSyn UTR act -211.5
COC(=O)c1ccc(CSC2=NCCS2)cc1	aSyn UTR act -82.9
Cc1ccc(C(=O)NCc2ccc3c(c2)CCO3)cc1C	aSyn UTR act -96.3
O=C(Nc1ccncc1)c1cc(-c2cccc(Br)c2)nc2ccccc12	none
CC(=O)c1ccc(NC(=O)c2sc3nc(C)c(C)c(C)c3c2N)cc1	aSyn UTR act -233
CCOC(=O)c1ccc(N/C=C/C(=O)c2ccco2)cc1	aSyn UTR act -85

Source: PubChem BioAssay
